Source: PubChem
Compounds with a hit are over-represented: about 11% of the library has one in this group of screens.
OTUD3 block = inhibitors of human OTUD3 deubiquitinase; purified OTUD3, Ub-rhodamine fluorescence, 2 h; inhibition, % at 25 µM; Q5T2D3; actives 0.7% (n = 47,000)
USP17 block = inhibitors of human USP17 deubiquitinase; A8MUK1; actives 6.5% (n = 47,000); inhibition, % at 50 µM; AID 1645855; purified USP17, Ub-rhodamine cleavage fluorescence, 3 h
USP28 inh = blocks human USP28 ubiquitin-rhodamine cleavage; Q96RU2; purified USP28, Ub-rhodamine cleavage fluorescence, 30 min; inhibition, % at 25 µM; actives 3% (n = 47,000); AID 1645857
Target sequence (Q96RU2 whole entry, looked up): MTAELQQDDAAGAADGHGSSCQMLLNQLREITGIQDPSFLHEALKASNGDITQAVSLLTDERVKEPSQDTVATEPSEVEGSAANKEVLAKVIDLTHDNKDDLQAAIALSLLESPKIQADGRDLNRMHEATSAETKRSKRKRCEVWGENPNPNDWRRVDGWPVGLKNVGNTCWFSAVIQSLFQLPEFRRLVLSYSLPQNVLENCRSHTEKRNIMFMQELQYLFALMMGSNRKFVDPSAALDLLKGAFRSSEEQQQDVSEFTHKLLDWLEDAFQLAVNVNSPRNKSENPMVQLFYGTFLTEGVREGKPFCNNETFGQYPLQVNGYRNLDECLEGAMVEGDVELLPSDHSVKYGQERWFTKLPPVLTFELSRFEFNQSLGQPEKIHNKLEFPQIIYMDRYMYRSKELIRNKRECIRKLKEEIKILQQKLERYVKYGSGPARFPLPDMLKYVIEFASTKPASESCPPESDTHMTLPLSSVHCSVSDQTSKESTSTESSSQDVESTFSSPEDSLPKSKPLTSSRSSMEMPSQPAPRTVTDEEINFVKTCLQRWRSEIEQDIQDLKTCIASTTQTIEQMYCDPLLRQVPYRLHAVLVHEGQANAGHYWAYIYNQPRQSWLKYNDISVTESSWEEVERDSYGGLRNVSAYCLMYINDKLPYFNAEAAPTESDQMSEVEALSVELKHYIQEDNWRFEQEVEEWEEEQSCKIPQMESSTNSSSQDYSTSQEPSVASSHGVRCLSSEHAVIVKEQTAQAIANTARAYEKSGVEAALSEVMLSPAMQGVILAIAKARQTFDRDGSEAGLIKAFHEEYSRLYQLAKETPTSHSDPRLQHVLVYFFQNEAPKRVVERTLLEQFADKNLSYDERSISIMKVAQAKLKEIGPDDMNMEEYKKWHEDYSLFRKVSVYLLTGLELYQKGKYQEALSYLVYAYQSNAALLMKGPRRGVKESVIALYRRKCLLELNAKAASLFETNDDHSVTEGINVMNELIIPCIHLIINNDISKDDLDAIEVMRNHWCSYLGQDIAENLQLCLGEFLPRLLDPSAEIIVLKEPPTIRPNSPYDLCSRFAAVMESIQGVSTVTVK
USP30 block = inhibitors of human USP30 deubiquitinase. inhibition, % at 25 µM. Q70CQ3. actives 5.3% (n = 47,000). purified USP30, Ub-rhodamine cleavage fluorescence. AID 1645860
Starred values were filed as active, the others as inactive; · = no result shown. Cut-off read from the data, not from the text of the source: active = inhibition above about 30%; inactive = the rest.

SMILES	OTUD3 block	USP17 block	USP28 inh	USP30 block
Cc1cnc(C2COCCN2C(=O)c2ccc3c(c2)OCO3)[nH]1 (stereo not drawn)	19	18	4	16
Cc1ccccc1NC(=O)Nc1ccccc1OCc1cc(=O)n2ccccc2n1	12	50*	20	42*
Cc1cc(C)c(S(=O)(=O)N2CCCN(S(=O)(=O)c3cc(Br)c(C)cc3C)CC2)cc1Br	-5	2	-11	-12
CCc1ccc(CNC(=O)C(CC)N2C(=O)CCn3nc(C)cc32)cc1 (stereo not drawn)	6	7	10	14
CCc1cc(=O)n(CC(=O)NCc2ccc3c(c2)OCO3)c(N)n1	-10	8	0	1
CCOc1ccc(C(=O)Cn2c(=O)n(CC3CCCO3)c(=O)c3cc(OC)c(OC)cc32)cc1Cl (stereo not drawn)	10	71*	6	13
Cc1ccc(C(=O)NCCc2nnc3ccc(SCc4c(F)cccc4Cl)nn23)cc1	8	6	16	30*
Cc1cc(C)c(NC(=O)Cc2c(C)nc3c(-c4ccccc4)c(C)nn3c2C)c(C)c1	17	22	18	35*
COc1ccc(/C=C/C(=O)Nc2cccc(S(=O)(=O)Nc3ccccc3Cl)c2)c(OC)c1	10	7	52*	69*
Cc1cc(C)cc(C(=O)N2CCc3c(c(-c4nc(Cc5ccccc5)no4)nn3C)C2)c1	-5	-20	5	-16
CC1=NS(=O)(=O)N(Cc2ccccc2)C=C1C(=O)Nc1ccc(F)cc1	-2	-1	4	-33
CCOC(=O)c1sc(C#N)c2c1CC(C)(C)CC2=O	9	-3	5	7
N#Cc1ccc(S(=O)(=O)N2CCN(c3ncnc4cc(Cl)ccc34)CC2)cc1	7	22	21	29
O=C1CC2C3CCC(=O)c4c(O)ccc(c43)C2(O)c2cccc(O)c21 (stereo not drawn)	21	47*	37*	0
COc1cc(CN2CCN(Cc3c[nH]c4ccccc34)CC2)cc(OC)c1OC	-15	-32	-33	-26
COc1cccc(-c2cc3n(C)c(C)c(CCC(=O)NCc4ccccc4)c(=O)n3n2)c1	-1	-4	0	0
Cc1cc(C)c(NC(=O)CS(=O)(=O)c2cn(CC(=O)N3CCC(C)CC3)c3ccccc23)c(C)c1	-1	2	7	13
COc1ccc(CC(=O)OCC(=O)N2c3ccccc3NC(=O)C2(C)C)cc1	7	34*	13	-12
COc1ccc(C(C)(C)C)cc1NS(=O)(=O)c1ccc(Cl)cc1F	4	3	4	10
COc1ccccc1NC(=O)CSC1=NC2(CCCCC2)Nc2ccccc21	-17	54*	-9	-69
O=C(Cn1cccc1-c1nc(-c2ccccc2)cs1)NC1CC1	-6	-3	-4	-29
O=C(NC1CCCc2ccccc21)c1cc(=O)[nH]c2ccccc12 (stereo not drawn)	-1	41*	-4	-44
Cn1c(C(=O)NCc2ccccn2)cc2c(=O)[nH]c3ccccc3c21	10	80*	38*	-29
Cc1ccc(NC(=O)c2nnn(-c3cccc(Cl)c3)c2C)cc1C	1	2	4	18
Cc1cc(C)cc(N2CCC(NS(=O)(=O)Cc3ccccc3)C2=O)c1 (stereo not drawn)	6	-11	0	2
SMILES	OTUD3 block	USP17 block	USP28 inh	USP30 block
COc1ccc(NC(=O)c2cnc(N3CCOCC3)nc2C)cc1	3	7	4	2
CCOc1ccc(NC(=O)CSCC(=O)Nc2cccc(C)c2)cc1	4	0	1	-5
Cc1ccn2c(=O)cc(COc3cccc(NC(=O)Nc4ccc(F)cc4)c3)nc2c1	1	38*	1	-36
COc1ccc2c(C)nc(N3CCC(N4CCC(C(O)Cc5ccccc5)CC4)CC3)nc2c1 (stereo not drawn)	-16	-22	-17	-23
CC1CCN(c2nc(F)c3c(c2F)S(=O)(=O)CCN3Cc2ccccc2)CC1	5	48*	6	-10
NS(=O)(=O)c1cccc(NC(=O)/C=C/c2cn(-c3ccccc3)nc2-c2cccc([N+](=O)[O-])c2)c1	5	4	23	34*
Cc1cccc(-c2cc(NC(=O)c3ccc(Br)cc3)n[nH]2)c1	0	7	20	14
O=C(c1ccc(Cl)cc1)[C@H]1[C@]2(C(=O)Nc3ccccc32)[C@@H]2CCCN2[C@@]12C(=O)Nc1ccccc12	-4	11	7	5
O=C(COc1nsnc1N1CCOCC1)Nc1ccccc1F	81*	16	6	11
CCOC(=O)c1cc2c(ccn2C)n1Cc1ccccc1C#N	-92	-23	-63	-322
Cc1ccc(CNC(=O)C2CCCN(c3ccc4nncn4n3)C2)cc1 (stereo not drawn)	-4	-1	0	-8
CCc1nnsc1C(=O)N1C[C@H]2CC[C@@H](N(C)c3cnccn3)[C@H]2C1	17	8	16	12
O=C(c1ccc(F)cc1Cl)N(c1ccccn1)C1CCCCC1	4	·	12	27
O=C(Cn1cc(C(=O)c2ccccc2)c(=O)c2cc3c(cc21)OCCO3)Nc1ccc(F)cc1	-38	-24	-39	-161
Cc1ccccc1-c1noc(-c2ccccc2OCC(=O)NC(C)C)n1	6	62*	14	49*
COc1ccccc1CNc1nnc(-c2nc(C3CC3)no2)c2ccccc12	5	7	23	34*
CN1CCN(Cc2nc(-c3ccc(N4CCCCC4)nc3)no2)CC1	14	-2	10	33*
N#Cc1cccc(C(=O)Nc2cnn(-c3ncc(N4CCCC4)cn3)c2)c1	-31	0	-37	-118
Cc1ccc2[nH]cc(S(=O)(=O)c3cc(Cl)cc(Cl)c3)c(=O)c2c1	7	48*	-3	-33
CCN1CCN(C(=O)c2cc3occc3c(Nc3ccc(OC)cc3)n2)CC1	-4	-5	0	0
Cc1ccc(C2c3c(C)nn(-c4ccccc4)c3Oc3ncn4nc(-c5ccccc5O)nc4c32)cc1 (stereo not drawn)	7	16	2	34*
Cc1sc2nc(SCC(=O)Nc3ccccc3O)n(Cc3ccco3)c(=O)c2c1C	11	13	12	15
COc1c(O)c(O)c2c(=O)cc(-c3ccc(O)cc3)oc2c1OC	46*	67*	40*	13
COc1ccc(CCNC(=O)c2cnn3c(C)cc(C)nc23)cc1OC	1	2	2	4
CC(=O)C1=C(C)Nc2nc3ccccc3n2C1c1ccc(O)cc1 (stereo not drawn)	-5	35*	1	-19
